This is an account of results in PubChem BioAssay (NCI).

The panel holds about 83,000 compounds, 20% with a hit somewhere; the sample as a whole holds those more often.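 A percent growth of 40 corresponds to 60% growth inhibition; 0 means no net growth; -100 means all cells died. Active threshold: below 10.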 Calls of active or inactive are those of the source.

The subject of the test is HL-60(TB) leukemia. Briefly: NCI-60 one-dose screen, 48 h (100 = growth as untreated, 0 = no growth, -100 = all killed). Particulars: 10 µM unless noted.
For `CN(c1ccccc1)c1ncnc2c1ncn2C`, the growth is 105% (inactive).
For the compound `CC(C)c1ccc(C(=O)OC(=O)c2ccc(C(C)C)cc2)cc1`, the growth was 51.3% (inactive).
The result for `Cc1cn(-c2cc(NC(=O)c3cccc(C#Cc4cccc5[nH]nc(N)c45)c3)cc(C(F)(F)F)c2)cn1` reads 12.5% (inactive).
The result for `O=C(OCc1nc2nc(Cl)nc(N3CCOCC3)c2[nH]1)n1ccnc1` reads -30.1% (active); that for `Cc1cc2nc(CC(=O)c3ccccc3)c(=O)[nH]c2cc1C`, 103% (inactive).
The result for `Cc1c(Cl)cccc1C(=O)Nc1nc2c(s1)CN(C(=O)c1ccc(C(F)(F)F)cc1)CC2` reads -21.8% (active); that for `COc1cc(/C=C/c2cc(/C=C/c3ccc(O)c(OC)c3)n(C(N)=O)n2)ccc1O`, -25.1% (active).
In the case of `CC/C(=C(\c1ccc(OCCN2CCCCCCC2)cc1)c1ccc(OC(=O)C2CCCCC2)cc1)c1ccc(Cl)cc1`, the growth was 77.8% (inactive).
With `CN1CCN(CC(=O)N2c3cccc4cccc(c34)N(C(=O)CN3CCN(C)CC3)C2c2cn(-c3ccccc3)nc2-c2cccc([N+](=O)[O-])c2)CC1` the figure was -60% (active); with `CCOC(=O)n1cc(C2=C(c3ccc(OC)c(OC)c3)COC2=O)c2ccccc21`, -28.7% (active); with `O=C1OCC2=C1C(c1cccc(F)c1)c1cc3c(cc1N2CCO)CCC3` (configuration not stated), -29.8% (active).
The result for `O=C1NC(=O)C(=Cc2cc(-c3ccc(Cl)cc3)n(-c3ccccc3)n2)C(=O)N1` reads 89.5% (inactive); that for `COc1ccc(NC(=O)c2sc3nc(C)c(C(O)c4ccc(OC)cc4)cc3c2N)cc1` (configuration not stated), -59.5% (active); that for `O=c1[nH]c(CN2CCN(c3ccccc3)CC2)nc2c(Br)cc(Br)cc12`, 99.2% (inactive).
`OC1(c2ccc(Cl)c(C(F)(F)F)c2)CCN(CCCC(c2ccc(F)cc2)c2ccc(F)cc2)CC1`: the growth was -49.6% (active).
The result for `Nc1nc(-c2cnccn2)nn1-c1nc2ccccc2s1` reads 100% (inactive); that for `O=C1/C(=C/c2ccccc2[N+](=O)[O-])COc2ccc(O)cc21`, -8.06% (active); that for `CC(C)(C)c1ccc(OC(=O)Nc2ccccc2)cc1`, 95.9% (inactive).
The result for `O=c1c2ccccc2sc2c(NCCCNCCO)nc3ccccc3c12` reads 7.81% (active); that for `Cc1cc(C(O)CN(C)C)cc2c1ccc1cc(C(C)C)ccc12` (configuration not stated), -52.8% (active).
With `COc1cc2c(c(OC)c1)C1c3cc(OC)ccc3NC(=O)N1CC2` (configuration not stated) the figure was 66.3% (inactive).
With `Clc1cccc(Cc2cn3cc(-c4ccccc4)nc3s2)c1`, the growth was 66.1% (inactive).
The result for `COc1ccc(CN2CCc3c(Cl)nc(N)nc3C2=O)c(OC)c1` reads 12.3% [100 µM] (inactive).
`COc1cc(NCCCCCNC(C)(C)C)c2ncccc2c1`: the growth is 128% (inactive).
With `COc1ccc(/C=C(\C#N)n2nnc3c(F)cccc32)cc1` the figure was -5.39% (active).
With `Cc1ccc(C)c(S(=O)(=O)NC2c3ccccc3Oc3ccccc32)c1` the figure was 86.9% (inactive); with `NC(=O)c1ccc(NC(=O)c2oc3ccccc3c2-c2cnn(-c3ccccc3)c2)cc1`, 98.4% [50 µM] (inactive).
